Experimental data from PubChem BioAssay (Tox21).
Inconclusive results are not listed. A call without a number means that no potency is given here. Active and inactive are the calls of the source. Calls come from the whole dose curve; as a rule, active = well fitted activation curve with a large enough effect in the signal ratio in the repeat runs (not every such curve was filed as active); inconclusive = weak or mixed curves, or effect the other way; inactive = no such curve, though single readings can be large or run the other way; the % refers to the signal ratio.

Test: qHTS assay for small molecule agonists of the antioxidant response element (ARE) signaling pathway (AID 743202)
Details: HepG2 ARE-bla reporter, beta-lactamase FRET, 16 h; series mostly up to 73.3 µM
Source text: U.S. Tox21 Program National Center for Advancing Translational Sciences [NCATS] NIH Chemical Genomics Center [NCGC] U.S. Environmental Protection Agency [EPA] National Institutes of Environmental Health Sciences [NIEHS] National Toxicology Program [NTP] U.S. Food and Drug Administration [FDA] Tox21 Assay Overview: Oxidative stress has been implicated in the pathogenesis of a variety of diseases ranging from cancer to neurodegeneration. The antioxidant response element (ARE) signaling pathway plays an important role in the amelioration of oxidative stress. The CellSensor ARE-bla HepG2 cell line (Invitrogen) can be used for analyzing the Nrf2/antioxidant response signaling pathway. Nrf2 (NF-E2-related factor 2) and Nrf1 are transcription factors that bind to AREs and activate these genes. The CellSensor ARE-bla Hep G2 cell line contains a beta-lactamase reporter gene under control of the Antioxidant Response Element (ARE) stably integrated into HepG2 cells. The activation of the report gene under culture conditions can be detected by fluorescence intensity. This cell line has been used to screen the Tox21 10K compound library to identify agonists that induce oxidative stress.
Tox21 Assay Protocol Summary: The ARE-bla cells were dispensed at 2,000 cells/5 ul/well in 1536-well black wall/clear bottom plates using a Multidrop dispenser. After the assay plates were incubated at a 37 C/5% CO2 incubator for 5 hours, 23 nL of compounds dissolved in DMSO, positive controls or DMSO only was transferred to the assay plate by a pin tool. The plates were incubated at 37 C for 16 hours. After 1 uL of LiveBLAzer B/G FRET substrate was added using a Flying Reagent Dispenser, the plates were incubated at room temperature for 2 hours, and fluorescence intensity was measured by an Envision plate reader.
Potency is the fitted concentration of half-maximal effect.

| SMILES | Potency |
| --- | --- |
| CN=C(NC#N)Nc1ccc(C2=NNC(=O)CC2C)cc1 (stereo not given) | inactive |
| OCCC(F)(F)C(F)(F)C(F)(F)C(F)(F)C(F)(F)C(F)(F)C(F)(F)C(F)(F)F | inactive |
| CN1C(C)(C)CCCC1(C)C | inactive |
| O=C(OCC(COC(=O)c1cccnc1)(COC(=O)c1cccnc1)COC(=O)c1cccnc1)c1cccnc1 | inactive |
| O=C(OCC(O)CO)c1ccccc1Nc1ccnc2c(C(F)(F)F)cccc12 (stereo not given) | 26.6 µM (active) |
| BrCCCCCBr | inactive |
| CC(C)N(c1ccccc1)C(C)C | inactive |
| CCOc1cc(NC(C)=O)ccc1C(=O)OC | inactive |
| Cc1c(I)c(=O)n(-c2ccccc2)n1C | inactive |
| Nc1cccc(O)c1 | inactive |
| CCCCC(CC)COCCO (stereo not given) | inactive |
| C=Cc1ccccn1 | inactive |
| CC(=O)c1sc(C)nc1C | inactive |
| CCOC(=O)[C@H](CCc1ccccc1)N[C@@H](C)C(=O)N1C(=O)N(C)C[C@H]1C(=O)O | inactive |
| C=C1CC/C=C(\C)CC[C@@H]2[C@@H]1CC2(C)C | inactive |
| Cc1ccc2ccc(Cl)cc2n1 | inactive |
| CCO[Si](CCCS)(OCC)OCC | inactive |
| O=C(OCC1(COC(=O)c2cccnc2)CCCC(COC(=O)c2cccnc2)(COC(=O)c2cccnc2)C1O)c1cccnc1 | inactive |
| O=P(O)(O)OP(=O)(O)O | inactive |
| C=C(C)C1CCC(C)(O)CC1 (stereo not given) | inactive |

| SMILES | Potency |
| --- | --- |
| c1ccc2c(c1)ccc1c3ccccc3ccc21 | 24.8 µM (active) |
| CC1COc2ccccc2N1 (stereo not given) | inactive |
| O=C(O)c1cc(Br)c(O)c(Br)c1 | inactive |
| CC(=O)Nc1ccc(S(=O)(=O)Cl)cc1 | inactive |
| COc1cc2c(cc1OC)C(=O)CC2 | inactive |
| CC(=O)NCc1c(I)c(NC(C)=O)c(I)c(C(=O)O)c1I | inactive |
| CCCOC(=O)C(C)O (stereo not given) | inactive |
| CCOc1cc([N+](=O)[O-])c(OCC)cc1N1CCOCC1 | inactive |
| CCCCN | inactive |
| O=C(O)C(=O)Cc1ccccc1 | 27.3 µM (active) |
| CCCCCCCCCCl | inactive |
| CCCCCCOC(=O)CC | inactive |
| CCCCCCCCOS(=O)(=O)O | inactive |
| O=C1c2ccccc2C(=O)c2cc(S(=O)(=O)O)ccc21 | inactive |
| Cc1cccc(C)c1OCC(C)N (stereo not given) | inactive |
| CC(C)c1ccc2cc(C(C)C)ccc2c1 | inactive |
| N[C@@H](CCC(=O)N[C@@H](CS)C(=O)NCC(=O)O)C(=O)O | inactive |
| O=C(O)CCSSCCC(=O)O | inactive |
| CCOCCOCCOCC | inactive |
| On1nnc2ccccc21 | inactive |
